Inconclusive results are not listed. The source made the active and inactive calls. Unless noted, calls follow the shape of the dose curve; as a rule, active = well fitted curve in the direction sought with a large enough effect in the repeat runs; inconclusive = weak or mixed curves; inactive = no such curve, though single readings can be large; an effect the other way counts as inactive or inconclusive.
Experiments:
[1] = qHTS assay to identify small molecule antagonists of the TGF-beta/Smad signaling pathway - cell viability counter screen (AID 1346824); also: nearly all actives have a fitted effect of over 50% in size
Method in brief: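 SBE-bla HEK 293T cells, incubated overnight, then compound plus 0.25 ng/mL TGF-beta1 (stock added) for 5 hr at 37 C. Viability was read in the same wells by CellTiter-Glo luminescence after 30 min at room temperature.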

[2] = qHTS assay to identify small molecule agonists of the TGF-beta/Smad signaling pathway - cell viability counter screen (AID 1346829); also: top concentration of the series differs between compounds; nearly all actives have a fitted effect of over 45% in size
Method in brief: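 Cytotoxicity counter screen: CellTiter-Glo luminescence (30 min, room temperature) measured in the SBE-bla HEK 293T reporter wells after 5 hr compound treatment at 37 C and the 2 hr substrate step.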

[3] = qHTS assay to identify small molecule agonists of the TGF-beta/Smad signaling pathway (AID 1346859; active = well fitted activation curve with a large enough effect in the signal ratio in the repeat runs, not every such curve was filed as active; the % refers to the signal ratio; also: series mostly up to about 77 µM)
Method in brief: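 Beta-lactamase reporter activity downstream of Smad binding elements was measured in stably transfected HEK 293T cells; compounds were incubated for 5 hr, substrate for 2 hr at room temperature.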

[4] = target: Thyrotropin-releasing hormone receptor (Homo sapiens) (UniProt P34981); assay: qHTS assay to identify small molecule agonists of the thyrotropin-releasing hormone receptor (TRHR) signaling pathway (AID 1346891; calls by dose curve;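 also: HEK293 cells expressing TRHR with calcium dye readout; series mostly up to about 58 µM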)
Sequence of Thyrotropin-releasing hormone receptor (Homo sapiens) (P34981 whole entry, looked up): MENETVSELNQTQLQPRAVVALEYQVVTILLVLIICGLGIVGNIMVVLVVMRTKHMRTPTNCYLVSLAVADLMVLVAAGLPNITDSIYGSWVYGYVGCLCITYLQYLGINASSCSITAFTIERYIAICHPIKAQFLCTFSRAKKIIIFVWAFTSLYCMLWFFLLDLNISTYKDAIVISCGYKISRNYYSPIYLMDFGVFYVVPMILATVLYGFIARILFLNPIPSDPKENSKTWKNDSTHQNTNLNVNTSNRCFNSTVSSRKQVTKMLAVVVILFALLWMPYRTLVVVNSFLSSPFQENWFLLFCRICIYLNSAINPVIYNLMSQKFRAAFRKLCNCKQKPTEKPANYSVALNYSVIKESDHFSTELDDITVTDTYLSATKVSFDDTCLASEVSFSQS
Method in brief: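 Overnight-plated (18 h, 37 °C, 5% CO2) TRHR-Hek293 cells; 2 h calcium dye at 37 °C; compound in DMSO; 3-min kinetic fluorescence read.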

[5] = Human pregnane X receptor (PXR) small molecule agonists, qHTS cell viability counter screen (AID 1346977); also: nearly all actives have a fitted effect of over 50% in size
Method in brief: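 After a 5hr pre-incubation, PXR-Luc HepG2 cells received compounds plus positive control in DMSO and were kept 24hr at 37C. Cell viability was quantified by fluorescence from CellTiter-Fluor added for the final hour.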

[6] = Caspase-3/7 induction in HepG2 cells by small molecules, qHTS assay (AID 1346978); also: nearly all actives have a fitted effect of over 15% in size
Method in brief: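 Wild-type HepG2 cells, 2,000/well, settled 5 hr at 37 C and 5% CO2, then compound-treated for 17 hr; caspase-3/7 activity read by luminescent Caspase-Glo 3/7 after 30 min at room temperature.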

[7] = Caspase-3/7 induction in CHO-K1 cells by small molecules, qHTS cell viability counter screen (AID 1346979); also: nearly all actives have a fitted effect of over 35% in size
Method in brief: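 Multiplexed with Caspase-Glo 3/7 in CHO-K1 cells, this counter screen added CellTiter-Fluor after 16hr of compound exposure and recorded fluorescence 1hr later.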

[8] = Caspase-3/7 induction in CHO-K1 cells by small molecules, qHTS assay (AID 1346980); also: nearly all actives have a fitted effect of over 15% in size
Method in brief: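 Wild-type CHO-K1 cells exposed to compounds for 17hr at 37 C, 5% CO2. Caspase-3/7 activity then measured by Caspase-Glo 3/7 luminescence after 30min at room temperature.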

[9] = Caspase-3/7 induction in HepG2 cells by small molecules, qHTS cell viability counter screen (AID 1346981); also: series mostly up to about 92 µM; nearly all actives have a fitted effect of over 30% in size
Method in brief: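 Fluorescence read-out of live-cell protease activity (CellTiter-Fluor) after 1 hr with reagent. This was measured in the same wells as the caspase-3/7 luminescence, on HepG2 cells exposed to DMSO-dissolved compounds for 16 hr at 37 C.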

[10] = target: Nuclear receptor subfamily 1 group I member 2 (Homo sapiens) (UniProt O75469); assay: Human pregnane X receptor (PXR) small molecule agonists, qHTS assay (AID 1346982); also: nearly all actives have a fitted effect of over 35% in size; also: potency is read from the fitted curve at half-maximal effect
Sequence of Nuclear receptor subfamily 1 group I member 2 (Homo sapiens) (O75469 whole entry, looked up): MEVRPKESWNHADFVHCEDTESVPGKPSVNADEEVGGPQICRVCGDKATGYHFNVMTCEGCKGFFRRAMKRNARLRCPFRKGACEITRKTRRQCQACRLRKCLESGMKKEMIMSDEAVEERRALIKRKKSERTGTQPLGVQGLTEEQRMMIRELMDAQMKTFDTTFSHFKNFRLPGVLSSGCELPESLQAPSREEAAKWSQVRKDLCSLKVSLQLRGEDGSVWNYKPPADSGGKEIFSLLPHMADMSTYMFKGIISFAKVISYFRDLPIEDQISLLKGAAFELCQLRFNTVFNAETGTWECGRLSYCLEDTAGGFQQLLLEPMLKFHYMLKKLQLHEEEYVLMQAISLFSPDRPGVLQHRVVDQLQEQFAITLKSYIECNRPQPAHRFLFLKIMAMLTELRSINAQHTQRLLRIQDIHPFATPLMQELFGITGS
Method in brief: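 HepG2 PXR-Luc reporter line, 5% charcoal-stripped FBS; 5 hr pre-incubation, compound (DMSO) 24 hr at 37 C/5% CO2; ONE-Glo 30 min RT; luminescence read-out.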

[11] = target: Cytochrome P450 2D6 (Homo sapiens) (UniProt P10635); assay: Cytochrome P450 Family 2 Subfamily D Member 6 (CYP2D6) small molecule antagonists: luciferase reporter qHTS assay (AID 1671196); also: nearly all actives have a fitted effect of over 50% in size; also: potency is read from the fitted curve at half-maximal effect; as to activity change, negative = inhibition: series mostly up to about 120 µM
Sequence of Cytochrome P450 2D6 (Homo sapiens) (P10635 whole entry, looked up): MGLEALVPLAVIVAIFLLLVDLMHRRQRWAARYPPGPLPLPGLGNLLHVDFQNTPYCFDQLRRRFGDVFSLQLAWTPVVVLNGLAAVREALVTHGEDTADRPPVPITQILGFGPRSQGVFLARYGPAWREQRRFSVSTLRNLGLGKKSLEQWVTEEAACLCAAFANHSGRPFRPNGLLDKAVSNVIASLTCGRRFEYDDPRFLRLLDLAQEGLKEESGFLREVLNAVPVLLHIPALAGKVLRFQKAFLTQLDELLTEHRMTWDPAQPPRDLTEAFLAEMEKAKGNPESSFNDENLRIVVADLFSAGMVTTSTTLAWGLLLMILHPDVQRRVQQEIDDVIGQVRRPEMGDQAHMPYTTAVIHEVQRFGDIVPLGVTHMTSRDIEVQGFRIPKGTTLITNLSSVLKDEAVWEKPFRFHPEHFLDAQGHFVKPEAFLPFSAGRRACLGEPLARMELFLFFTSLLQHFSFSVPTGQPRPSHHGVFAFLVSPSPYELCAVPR
Method in brief: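 Luminogenic proluciferin substrate, CYP2D6 enzyme; 10 min RT preincubation with compound, NADPH regeneration system added, 1 h RT. Stop/detection reagent, 20 min RT, luminescence read (RLU). Signal proportional to CYP activity.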

[12] = target: Cytochrome P450 2C19 (Homo sapiens) (UniProt P33261); assay: Cytochrome P450 Family 2 Subfamily C Member 19 (CYP2C19) small molecule antagonists: luciferase reporter qHTS assay (AID 1671197); also: nearly all actives have a fitted effect of over 65% in size; also: potency is read from the fitted curve at half-maximal effect; as to activity change, negative = inhibition: series mostly up to about 120 µM
Sequence of Cytochrome P450 2C19 (Homo sapiens) (P33261 whole entry, looked up): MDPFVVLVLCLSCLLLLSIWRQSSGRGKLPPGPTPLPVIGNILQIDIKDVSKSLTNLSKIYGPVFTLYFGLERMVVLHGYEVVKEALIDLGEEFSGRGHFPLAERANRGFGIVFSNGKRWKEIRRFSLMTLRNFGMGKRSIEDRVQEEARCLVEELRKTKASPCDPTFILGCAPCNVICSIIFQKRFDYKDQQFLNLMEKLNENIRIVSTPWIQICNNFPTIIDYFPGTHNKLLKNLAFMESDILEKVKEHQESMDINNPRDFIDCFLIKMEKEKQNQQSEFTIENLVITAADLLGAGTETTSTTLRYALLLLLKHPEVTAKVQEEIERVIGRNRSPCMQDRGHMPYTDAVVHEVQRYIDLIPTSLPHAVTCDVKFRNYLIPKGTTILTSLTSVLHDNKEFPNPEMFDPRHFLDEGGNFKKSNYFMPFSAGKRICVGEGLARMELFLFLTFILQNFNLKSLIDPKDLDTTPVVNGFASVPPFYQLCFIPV
Method in brief: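 Luminescent readout of CYP2C19 activity: luciferin product detected 20 min after adding detection reagent. Before that, compound and enzyme-substrate mix preincubated 10 min at room temperature; NADPH-regenerating system started a 1 h, 37C reaction. Ketoconazole as positive control.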

[13] = target: Cytochrome P450 2C9 (Homo sapiens) (UniProt P11712); assay: Cytochrome P450 Family 2 Subfamily C Member 9 (CYP2C9) small molecule antagonists: luciferase reporter qHTS assay (AID 1671198); also: nearly all actives have a fitted effect of over 50% in size; also: potency is read from the fitted curve at half-maximal effect; as to activity change, negative = inhibition: series mostly up to about 120 µM
Sequence of Cytochrome P450 2C9 (Homo sapiens) (P11712 whole entry, looked up): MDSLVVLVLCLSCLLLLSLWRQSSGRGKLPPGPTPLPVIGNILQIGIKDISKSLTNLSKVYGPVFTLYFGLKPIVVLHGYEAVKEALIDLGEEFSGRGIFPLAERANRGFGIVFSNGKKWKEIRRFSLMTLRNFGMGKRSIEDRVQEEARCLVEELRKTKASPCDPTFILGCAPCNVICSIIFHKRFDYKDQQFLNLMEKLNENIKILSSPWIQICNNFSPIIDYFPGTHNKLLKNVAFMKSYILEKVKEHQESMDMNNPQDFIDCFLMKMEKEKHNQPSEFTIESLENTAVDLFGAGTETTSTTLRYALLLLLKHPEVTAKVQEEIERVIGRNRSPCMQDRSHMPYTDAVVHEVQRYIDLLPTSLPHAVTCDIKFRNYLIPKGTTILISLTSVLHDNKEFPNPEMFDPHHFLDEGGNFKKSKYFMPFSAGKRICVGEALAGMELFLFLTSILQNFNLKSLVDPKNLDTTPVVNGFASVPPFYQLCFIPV
Method in brief: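 P450-Glo proluciferin substrate with CYP2C9 enzyme; 10 min RT preincubation, then NADPH regeneration 1 h at 37C; luciferin detection reagent 20 min RT, luminescence in relative luminescence units.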

[14] = target: Voltage-gated inwardly rectifying potassium channel KCNH2 (Homo sapiens) (UniProt Q12809); assay: Human Ether-a-go-go-Related Gene (hERG) channel small molecule antagonists: fluorescence cell-based qHTS assay (AID 1671200)
Sequence of Voltage-gated inwardly rectifying potassium channel KCNH2 (Homo sapiens) (Q12809 whole entry, looked up): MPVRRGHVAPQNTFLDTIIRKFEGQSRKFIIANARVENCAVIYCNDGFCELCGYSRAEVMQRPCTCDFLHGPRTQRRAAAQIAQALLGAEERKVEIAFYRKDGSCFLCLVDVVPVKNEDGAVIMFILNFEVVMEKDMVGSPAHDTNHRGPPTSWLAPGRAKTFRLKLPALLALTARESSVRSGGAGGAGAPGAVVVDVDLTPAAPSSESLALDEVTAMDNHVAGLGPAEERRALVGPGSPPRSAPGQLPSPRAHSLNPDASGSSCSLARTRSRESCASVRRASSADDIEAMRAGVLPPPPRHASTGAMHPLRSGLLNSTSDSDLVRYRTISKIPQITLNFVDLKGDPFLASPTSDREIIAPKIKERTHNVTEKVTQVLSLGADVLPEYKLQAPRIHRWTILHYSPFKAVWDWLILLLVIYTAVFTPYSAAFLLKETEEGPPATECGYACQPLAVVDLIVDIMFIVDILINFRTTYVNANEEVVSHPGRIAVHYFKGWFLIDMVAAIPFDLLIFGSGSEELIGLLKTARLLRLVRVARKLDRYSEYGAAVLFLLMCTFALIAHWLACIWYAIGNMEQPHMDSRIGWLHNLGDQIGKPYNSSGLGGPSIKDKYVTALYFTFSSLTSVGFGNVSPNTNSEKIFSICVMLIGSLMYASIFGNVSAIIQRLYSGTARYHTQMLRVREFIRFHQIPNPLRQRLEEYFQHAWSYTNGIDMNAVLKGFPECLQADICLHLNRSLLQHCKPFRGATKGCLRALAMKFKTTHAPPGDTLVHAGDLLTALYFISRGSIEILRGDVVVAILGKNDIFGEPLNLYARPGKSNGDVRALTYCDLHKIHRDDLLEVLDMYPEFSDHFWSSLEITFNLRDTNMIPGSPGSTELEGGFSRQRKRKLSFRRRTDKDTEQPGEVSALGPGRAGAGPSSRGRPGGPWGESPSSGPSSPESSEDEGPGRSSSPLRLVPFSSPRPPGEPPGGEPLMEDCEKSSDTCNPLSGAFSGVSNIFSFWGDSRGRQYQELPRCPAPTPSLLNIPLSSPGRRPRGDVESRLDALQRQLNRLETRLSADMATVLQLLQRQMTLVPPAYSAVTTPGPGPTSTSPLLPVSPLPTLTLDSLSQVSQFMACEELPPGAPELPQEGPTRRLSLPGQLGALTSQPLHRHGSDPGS
Method in brief: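 Cell line hERG-U2OS; dye FluxOR II, 1 h RT dark; Tl+ stimulus; ex 480/em 540 nm, read each second for 2 min.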

[15] = target: Cytochrome P450 3A4 (Homo sapiens) (UniProt P08684); assay: Cytochrome P450 Family 3 Subfamily A Member 4 (CYP3A4) small molecule antagonists: luciferase reporter qHTS assay (AID 1671201)
Sequence of Cytochrome P450 3A4 (Homo sapiens) (P08684 whole entry, looked up): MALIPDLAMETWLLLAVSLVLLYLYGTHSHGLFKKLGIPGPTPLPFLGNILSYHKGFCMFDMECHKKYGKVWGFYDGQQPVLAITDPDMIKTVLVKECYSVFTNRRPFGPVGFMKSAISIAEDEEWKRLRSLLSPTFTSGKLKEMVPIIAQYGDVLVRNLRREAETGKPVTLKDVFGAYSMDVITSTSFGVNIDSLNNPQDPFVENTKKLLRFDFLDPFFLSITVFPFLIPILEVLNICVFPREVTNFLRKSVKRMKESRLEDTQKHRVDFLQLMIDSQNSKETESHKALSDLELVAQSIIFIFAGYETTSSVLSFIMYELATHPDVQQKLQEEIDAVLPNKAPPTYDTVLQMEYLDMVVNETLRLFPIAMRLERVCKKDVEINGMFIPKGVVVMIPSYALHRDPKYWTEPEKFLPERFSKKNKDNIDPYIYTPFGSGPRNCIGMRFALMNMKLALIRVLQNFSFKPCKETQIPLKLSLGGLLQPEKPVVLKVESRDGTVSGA
Method in brief: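 Room-temperature assay throughout: 10 min compound–enzyme/substrate preincubation, 1 h reaction after NADPH regeneration solution, 20 min detection. Luciferin formed from proluciferin substrate is quantified by luminescence.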

[16] = target: Cytochrome P450 1A2 (Homo sapiens) (UniProt P05177); assay: Cytochrome P450 Family 1 Subfamily A Member 2 (CYP1A2) small molecule antagonists: luciferase reporter qHTS assay (AID 1671199); also: nearly all actives have a fitted effect of over 50% in size; also: potency is read from the fitted curve at half-maximal effect; as to activity change, negative = inhibition: series mostly up to about 120 µM
Sequence of Cytochrome P450 1A2 (Homo sapiens) (P05177 whole entry, looked up): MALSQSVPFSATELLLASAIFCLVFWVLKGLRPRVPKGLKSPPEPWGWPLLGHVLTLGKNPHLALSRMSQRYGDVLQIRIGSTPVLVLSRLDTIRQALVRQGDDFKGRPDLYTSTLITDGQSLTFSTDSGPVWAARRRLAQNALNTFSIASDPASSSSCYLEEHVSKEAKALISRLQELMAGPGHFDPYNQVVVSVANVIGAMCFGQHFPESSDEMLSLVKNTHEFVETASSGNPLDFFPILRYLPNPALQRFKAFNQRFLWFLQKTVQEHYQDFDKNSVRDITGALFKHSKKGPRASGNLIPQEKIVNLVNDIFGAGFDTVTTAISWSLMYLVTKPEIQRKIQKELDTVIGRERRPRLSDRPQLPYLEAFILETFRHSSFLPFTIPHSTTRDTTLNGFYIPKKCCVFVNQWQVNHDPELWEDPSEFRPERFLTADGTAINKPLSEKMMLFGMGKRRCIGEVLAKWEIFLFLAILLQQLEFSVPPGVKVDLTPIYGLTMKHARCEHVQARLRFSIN
Method in brief: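 Luminescence readout (relative luminescence units) after luciferin detection reagent, 20 min RT. Preceded by 1 h room-temperature CYP1A2 reaction with NADPH regeneration solution following 10 min compound preincubation with enzyme and proluciferin substrate. Furafylline positive control.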

[17] = target: Nuclear receptor subfamily 1 group I member 2 (Homo sapiens) (UniProt O75469); assay: CYP3A4 induction through human pregnane X receptor (PXR) by small molecules, qHTS assay (AID 1346984); also: nearly all actives have a fitted effect of over 40% in size
Method in brief: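 HepG2-derived DPX-2 line carrying PXR plus a CYP3A4-promoter luciferase reporter; cells plated 5 hr, compound-exposed 24 hr at 37C. CYP3A4 activity probed with 3uM (final) Luciferin-IPA for 3hr, then luciferase read after One-Glo.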

[18] = target: Nuclear receptor subfamily 1 group I member 2 (Homo sapiens) (UniProt O75469); assay: Human pregnane X receptor (PXR) activation by small molecules, qHTS assay (AID 1346985); also: nearly all actives have a fitted effect of over 40% in size
Method in brief: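 DPX-2 cells (HepG2 co-transfected with a PXR response element and a CYP3A4-promoter luciferase construct) were seeded at 2,000 per well, rested 5 hr at 37C, then exposed to DMSO-dissolved compounds for 24 hr. Activation was read as luciferase luminescence.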
% is scaled to controls: 0 for no effect and ±100 for the full control effect.

COC(C)(OC)OC
inactive: outcome [1] | outcome [2] | outcome [3] | outcome [4] | outcome [5] | outcome [6] | Potency [7] | outcome [8] | outcome [9] | Potency [10] | Potency [11] | Potency [12] | Potency [13] | Potency [14] | Potency [15]

C=CCCCC
inactive: outcome [1] | outcome [2] | outcome [3] | outcome [5] | outcome [6] | Potency [7] | outcome [8] | outcome [9] | Potency [10] | Potency [11] | Potency [12] | Potency [13] | Potency [14] | Potency [15]

CCCCCC(C)O (centres undefined)
inactive: outcome [1] | outcome [2] | outcome [3] | outcome [4] | outcome [5] | Potency [7] | outcome [8] | outcome [9] | Potency [10] | Potency [11] | Potency [12] | Potency [13] | Potency [16] | Potency [14] | Potency [15]

CCC(C)C(C)=O (centres undefined)
inactive: outcome [1] | outcome [2] | outcome [3] | outcome [4] | outcome [5] | outcome [6] | Potency [7] | outcome [8] | outcome [9] | Potency [10] | Potency [13] | Potency [14] | Potency [15]
active: Potency [11] 34.8 µM

CC(C)Nc1ccccc1
inactive: outcome [1] | outcome [2] | outcome [3] | outcome [4] | outcome [5] | outcome [6] | Potency [7] | outcome [8] | outcome [9] | Potency [10] | Potency [11] | Potency [12] | Potency [13] | Potency [14] | Potency [15]

Cc1ncc([N+](=O)[O-])n1CC(C)O (centres undefined)
inactive: outcome [1] | outcome [2] | outcome [3] | outcome [4] | outcome [5] | outcome [6] | Potency [7] | outcome [8] | outcome [9] | Potency [10] | Potency [17] | Potency [11] | Potency [12] | Potency [13] | Potency [16] | Potency [14] | Potency [15]

CCN1CCCC1CN (centres undefined)
inactive: outcome [1] | outcome [2] | outcome [3] | outcome [4] | outcome [5] | outcome [6] | Potency [7] | outcome [8] | Potency [10] | Potency [11] | Potency [13] | Potency [16] | Potency [15]

CCCC(=O)OC/C=C(\C)CCC=C(C)C
inactive: outcome [1] | outcome [2] | outcome [3] | outcome [5] | outcome [6] | Potency [7] | outcome [8] | outcome [9] | Potency [10] | Potency [11] | Potency [12] | Potency [15]

COc1nc(N)nc2nc[nH]c12
active: Potency [11] 10 µM | Potency [16] 17.9 µM
inactive: outcome [1] | outcome [2] | outcome [3] | outcome [4] | outcome [5] | outcome [6] | Potency [7] | outcome [8] | outcome [9] | Potency [10] | Potency [13]

COC(=O)CCCCC(=O)O
inactive: outcome [1] | outcome [2] | outcome [3] | outcome [5] | outcome [6] | Potency [7] | outcome [8] | outcome [9] | Potency [10] | Potency [11] | Potency [12] | Potency [13] | Potency [16] | Potency [14] | Potency [15]

CC(C)=CCC[C@@](C)(O)[C@H]1CC=C(C)CC1
active: Potency [10] 29.8 µM | Potency [12] 8.71 µM | Potency [13] 17.4 µM
inactive: outcome [1] | outcome [2] | outcome [3] | outcome [5] | outcome [6] | Potency [7] | outcome [8] | outcome [9] | Potency [17] | Potency [18] | Potency [11] | Potency [14]

Cc1c(Cl)cccc1Cl
inactive: outcome [1] | outcome [2] | outcome [3] | outcome [5] | outcome [6] | Potency [7] | outcome [8] | outcome [9] | Potency [10] | Potency [11] | Potency [12] | Potency [13] | Potency [14] | Potency [15]

CC(=O)OC(C)=O
active: Potency [12] 72.3 µM
inactive: outcome [1] | outcome [2] | outcome [3] | outcome [4] | outcome [5] | Potency [7] | outcome [8] | outcome [9] | Potency [10] | Potency [11] | Potency [13] | Potency [16] | Potency [14] | Potency [15]

CC(C)CCOC(=O)c1ccccc1
inactive: outcome [1] | outcome [2] | outcome [3] | outcome [4] | outcome [5] | outcome [6] | Potency [7] | outcome [8] | Potency [10] | Potency [12] | Potency [13] | Potency [14] | Potency [15]

O=C(Cn1ccnc1[N+](=O)[O-])NCc1ccccc1
inactive: outcome [1] | outcome [2] | outcome [3] | outcome [4] | outcome [5] | Potency [7] | outcome [8] | Potency [10] | Potency [17] | Potency [18] | Potency [13] | Potency [16] | Potency [14] | Potency [15]

CC(=O)O[Si](C)(OC(C)=O)OC(C)=O
inactive: outcome [1] | outcome [2] | outcome [3] | outcome [5] | outcome [6] | Potency [7] | outcome [8] | outcome [9] | Potency [10] | Potency [11] | Potency [12] | Potency [13] | Potency [16] | Potency [14]

C=CCCCCCCCC
inactive: outcome [1] | outcome [2] | outcome [3] | outcome [4] | outcome [5] | outcome [6] | Potency [7] | outcome [8] | outcome [9] | Potency [10] | Potency [11] | Potency [12] | Potency [14]

CC1(C)CC(OC(=O)CCCCCCCCC(=O)OC2CC(C)(C)NC(C)(C)C2)CC(C)(C)N1
inactive: viability change, negative = cytotoxic [1] -1.01% [at 15.8 µM] | activity change, negative = cytotoxicity [2] 11.9% [at 15.8 µM] | activation [3] 0.453% [at 15.8 µM] | activation [4] 0.325% [at 11.8 µM] | caspase activation [6] 0.485% [at 19 µM] | activity change, negative = cytotoxicity [7] -1.35% [at 19 µM] | caspase-3/7 activation [8] -0.118% [at 19 µM] | activity change, negative = cytotoxicity [9] -0.861% [at 19 µM] | activation [10] 26.4% [at 19 µM] | activity change, negative = inhibition [11] -17.8% [at 23.6 µM] | activity change, negative = inhibition [13] -10.9% [at 23.6 µM] | activity change, negative = inhibition [16] -5.32% [at 23.6 µM] | activity change, negative = inhibition [14] -0.993% [at 15.8 µM]

Source: PubChem BioAssay (Tox21)
